This is an account of results in PubChem BioAssay (EPA / NIEHS).

Usually AC50 stands for the concentration at which the activity in the assay is half-maximal.

Activity calls are given as the source filed them. The calls were made as follows: active = hit-call score of the fitted dose curve at least 0.9, where 1 is the maximum; inactive = score below 0.9.

Assay [1] can be described thus: ATG_CRE_CIS: Attagene CIS-FACTORIAL HepG2 Assay for human cAMP Responsive Element (CRE) binding protein 3 (AID 2282926). The settings on record: HepG2 CRE cis-reporter, Attagene multiplexed mRNA; actives raise or lower the signal. The essentials: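 We dosed HepG2 cells bearing multiple cis-promoter reporter units for 24 h and measured reporter mRNA by RT-PCR with capillary electrophoresis detection. Bidirectional concentration-response fitting used DMSO as negative control.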

Assay [2] deals with CCAAT/enhancer-binding protein beta (Homo sapiens) (UniProt P17676). Kind of assay: ATG_C_EBP_CIS: Attagene CIS-FACTORIAL HepG2 Assay for human CCAAT/Enhancer Binding Protein (C/EBP) beta (AID 2282927). The settings on record: HepG2 Attagene cis-factorial transcription factor reporter; actives raise or lower the signal. Put shortly:
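RT-PCR/capillary electrophoresis fluorescence of reporter mRNA, 24 h post-dose, in HepG2 cells carrying transfected cis-promoter reporter units. Bidirectional curve fitting against DMSO baseline captures gain or loss of signal.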

Assay [3] can be described thus: ATG_CMV_CIS: Attagene CIS-FACTORIAL HepG2 Assay for human CMV (Internal Marker) (AID 2282928).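 Also: endpoint acts as a background internal control marker rather than a target.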 The settings on record: HepG2 CMV promoter reporter, transcription factor profiling; actives raise or lower the signal. Put shortly: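 Cell system: HepG2, transiently transfected multiple reporter units under cis promoters. Exposure: 24 h. Detection: RT-PCR, FAM labeling, HpaI digestion, capillary electrophoresis. Analysis: bidirectional, DMSO baseline.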

Assay [4] in a line: ATG_DR4_LXR_CIS: Attagene CIS-FACTORIAL HepG2 Assay for human Liver X Receptor (LXR), DR4 submotif (AID 2282929). The settings on record: HepG2 Attagene DR4 cis-reporter, mRNA transcription; actives raise or lower the signal. The essentials:
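Readout: reporter transcript fluorescence after RT-PCR and capillary electrophoresis, fitted bidirectionally against DMSO controls. Human HepG2 liver cells carried transiently transfected multiplexed reporter constructs; endogenous transcription factor activity measured 24 h post-dosing.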

In assay [5] the target is Aryl hydrocarbon receptor (Homo sapiens) (UniProt P35869). In words: ATG_Ahr_CIS: Attagene CIS-FACTORIAL HepG2 Assay for human Aryl Hydrocarbon Receptor (Ahr) (AID 2282930). Conditions: HepG2 AhR cis-factorial reporter transcription; actives raise or lower the signal. Put shortly:
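HepG2 cells transiently transfected with cis-element-driven multiplexed reporter transcription units; endogenous transcription factor activity measured as reporter mRNA 24 h after dosing. RT-PCR, 6-FAM labelling, HpaI digestion, capillary electrophoresis; bidirectional fitting versus DMSO baseline.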

A short description of assay [6]: ATG_AP_1_CIS: Attagene CIS-FACTORIAL HepG2 Assay for human Activator Protein 1 (AP-1) (AID 2282931). Conditions: HepG2 Attagene cis-factorial AP-1 reporter mRNA; actives raise or lower the signal. Put shortly: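 Reporter transcripts were measured 24 h after dosing by RT-PCR and capillary electrophoresis of fluorescent fragments. Cells: HepG2 carrying transfected cis-regulated reporter constructs reading endogenous factor activity. Gain or loss fitted against DMSO.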

The nature of assay [7]: ATG_AP_2_CIS: Attagene CIS-FACTORIAL HepG2 Assay for human Activator Protein 2 (AP-2) (AID 2282932). The settings on record: HepG2 AP-2 cis-reporter, Attagene transcription factor profiling; actives raise or lower the signal. Put shortly: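 Bidirectional curve fitting against DMSO was applied to reporter mRNA signals from HepG2 cells 24 h after dosing. Cis-promoter reporter units, transiently transfected, were read by RT-PCR plus capillary electrophoresis.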

Assay [8] can be described thus: ATG_BRE_CIS: Attagene CIS-FACTORIAL HepG2 Assay for human Bone Morphogenetic Protein (BMP) Response Element (BRE) (AID 2282933). Conditions: HepG2 BMP response element reporter, Attagene transcription factor profiling; actives raise or lower the signal. Put shortly: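 Multiplexed cis-reporter assay, HepG2, 24 h exposure. mRNA from reporter units quantified via RT-PCR/CE; DMSO baseline; bidirectional curve fit.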

Assay [9] addresses Retinoic acid receptor alpha (Homo sapiens) (UniProt P10276). Kind of assay: ATG_DR5_RAR_CIS: Attagene CIS-FACTORIAL HepG2 Assay for human Retinoic Acid Receptor Alpha (RARE), DR5 submotif (AID 2282934).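 As to AC50: reporter responds to endogenous RAR alpha beta and gamma in HepG2 not RARA alone.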 Conditions: HepG2 Attagene cis-factorial RARE DR5 reporter, mRNA; actives raise or lower the signal. The essentials:
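HepG2 cells transiently transfected with multiplexed reporter units under cis (DR5 RARE) promoters, so endogenous transcription factor activity is measured. After 24 h compound exposure, reporter mRNA is quantified by RT-PCR with fluorescent labelling and capillary electrophoresis; bidirectional fitting versus DMSO.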

Assay [10] concerns the target Transcription factor E2F1 (Homo sapiens) (UniProt Q01094). Kind of assay: ATG_E2F_CIS: Attagene CIS-FACTORIAL HepG2 Assay for human E2F Transcription Factor 1 (AID 2282935). Conditions: HepG2 Attagene cis-reporter, E2F reporter RNA transcripts; actives raise or lower the signal. Put shortly:
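Multiplexed cis-reporter assay: HepG2, transient transfection, 24 h dosing, mRNA quantitation by labeled RT-PCR and CE.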

Sequence of Aryl hydrocarbon receptor (Homo sapiens) (P35869 whole entry, looked up): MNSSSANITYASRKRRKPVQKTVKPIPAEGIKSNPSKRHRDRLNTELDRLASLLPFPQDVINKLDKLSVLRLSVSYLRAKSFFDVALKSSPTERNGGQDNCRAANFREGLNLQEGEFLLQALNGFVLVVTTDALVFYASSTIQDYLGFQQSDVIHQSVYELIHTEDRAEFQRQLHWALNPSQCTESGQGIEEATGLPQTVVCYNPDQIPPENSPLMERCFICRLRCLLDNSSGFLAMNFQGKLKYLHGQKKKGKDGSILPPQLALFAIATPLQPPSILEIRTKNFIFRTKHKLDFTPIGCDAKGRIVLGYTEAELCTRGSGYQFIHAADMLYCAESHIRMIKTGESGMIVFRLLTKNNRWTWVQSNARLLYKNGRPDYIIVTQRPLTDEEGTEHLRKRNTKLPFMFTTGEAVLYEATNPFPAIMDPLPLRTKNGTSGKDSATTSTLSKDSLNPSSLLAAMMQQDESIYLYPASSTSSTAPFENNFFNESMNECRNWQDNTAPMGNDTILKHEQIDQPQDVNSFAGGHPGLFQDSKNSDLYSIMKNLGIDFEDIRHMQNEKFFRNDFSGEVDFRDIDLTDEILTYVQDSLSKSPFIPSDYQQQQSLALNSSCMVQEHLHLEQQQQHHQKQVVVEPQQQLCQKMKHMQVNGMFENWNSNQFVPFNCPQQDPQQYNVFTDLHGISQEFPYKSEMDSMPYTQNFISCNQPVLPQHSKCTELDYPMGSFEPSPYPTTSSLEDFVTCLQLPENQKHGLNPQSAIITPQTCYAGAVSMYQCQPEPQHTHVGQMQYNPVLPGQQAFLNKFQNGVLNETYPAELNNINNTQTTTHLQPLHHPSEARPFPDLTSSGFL
Sequence of CCAAT/enhancer-binding protein beta (Homo sapiens) (P17676 whole entry, looked up): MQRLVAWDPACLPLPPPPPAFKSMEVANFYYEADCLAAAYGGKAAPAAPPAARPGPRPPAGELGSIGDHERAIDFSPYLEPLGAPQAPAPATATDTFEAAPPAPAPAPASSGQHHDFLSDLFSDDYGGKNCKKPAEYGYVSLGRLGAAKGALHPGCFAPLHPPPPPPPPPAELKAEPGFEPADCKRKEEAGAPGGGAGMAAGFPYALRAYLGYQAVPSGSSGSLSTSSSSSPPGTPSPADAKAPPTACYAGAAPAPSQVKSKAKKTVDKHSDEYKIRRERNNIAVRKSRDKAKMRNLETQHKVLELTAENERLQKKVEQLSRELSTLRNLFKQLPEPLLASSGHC
Sequence of Retinoic acid receptor alpha (Homo sapiens) (P10276 whole entry, looked up): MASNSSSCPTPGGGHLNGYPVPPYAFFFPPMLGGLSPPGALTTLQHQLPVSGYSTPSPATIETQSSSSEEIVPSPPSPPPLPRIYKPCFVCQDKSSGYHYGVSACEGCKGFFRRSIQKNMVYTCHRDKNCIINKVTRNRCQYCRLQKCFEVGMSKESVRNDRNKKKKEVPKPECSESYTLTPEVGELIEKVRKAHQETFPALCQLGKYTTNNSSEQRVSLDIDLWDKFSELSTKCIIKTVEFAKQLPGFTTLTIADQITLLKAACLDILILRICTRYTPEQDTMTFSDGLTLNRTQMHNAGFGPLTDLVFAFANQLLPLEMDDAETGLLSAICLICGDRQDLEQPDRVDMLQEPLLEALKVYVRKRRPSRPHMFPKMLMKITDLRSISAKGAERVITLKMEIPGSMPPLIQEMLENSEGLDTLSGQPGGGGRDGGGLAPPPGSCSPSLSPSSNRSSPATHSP
Sequence of Transcription factor E2F1 (Homo sapiens) (Q01094 whole entry, looked up): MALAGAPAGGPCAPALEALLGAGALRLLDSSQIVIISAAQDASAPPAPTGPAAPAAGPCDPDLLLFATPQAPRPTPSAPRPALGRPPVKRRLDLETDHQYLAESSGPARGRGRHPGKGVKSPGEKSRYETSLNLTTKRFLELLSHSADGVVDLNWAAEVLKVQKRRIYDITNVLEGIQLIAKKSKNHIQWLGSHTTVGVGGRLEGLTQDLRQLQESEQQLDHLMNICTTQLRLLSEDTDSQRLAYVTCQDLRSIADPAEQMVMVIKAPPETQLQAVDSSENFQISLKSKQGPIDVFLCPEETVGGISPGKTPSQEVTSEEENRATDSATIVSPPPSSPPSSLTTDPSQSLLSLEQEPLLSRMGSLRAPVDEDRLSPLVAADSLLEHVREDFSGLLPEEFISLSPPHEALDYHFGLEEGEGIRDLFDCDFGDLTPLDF

Take `CCCCC(CC)COC(=O)c1ccc(C(=O)OCC(CC)CCCC)cc1` (stereo unspecified): the compound was classed as inactive in assay [1], in assay [2], in assay [3], in assay [4], in assay [6] and in assay [7]. The compound was classed as inactive in [8], in assay [9] and in [10]. Also, the half-maximal activity concentration (AC50) in assay [5] is 66 µM (active).
Take `C1=CCCC=CCCC=CCC1`: the result in [2], in [5], in assay [7], in assay [8], in assay [9] and in [10] was inactive. Also, the AC50 is 135 µM (active) in [3], 100 µM (active) in [4] and 161 µM (active) in assay [6].
As to `CCOCCOCCOCCO`, the outcome in assay [1], in [2], in [3], in assay [4], in [5] and in [6] was inactive. The call in assay [7], in assay [8], in assay [9] and in assay [10] was inactive.
`Cc1ccc(N)cc1O`: the call in assay [1], in assay [2], in assay [3], in assay [4], in assay [6] and in assay [7] was inactive. Further, the compound was classed as inactive in assay [8], in [9] and in [10]. The AC50 in assay [5] was 2.56 µM (active).
Regarding `Fc1ccccc1[C@@H](F)COC1CCC(Nc2ncnc3[nH]ncc23)CC1` (stereo partly specified), the outcome in assay [2], in assay [4], in assay [5], in [6], in [7] and in assay [9] was inactive. For the same compound, the AC50 in assay [3] was 24.4 µM (active); in [8], 24.6 µM (active); in assay [10], 25.6 µM (active).
As to `Cn1c(=O)cc(Oc2ccc(F)cc2F)c2cnc(NCC(C)(C)O)nc21`, the compound was classed as inactive in [1], in assay [2], in [3], in assay [4], in assay [5] and in [6]. Also, the compound was called inactive in assay [7], in [8] and in assay [10].
As to `C=CCCCCCCCCC(=O)O`, the compound was called inactive in [1], in assay [2], in assay [3], in assay [4], in [5] and in assay [6]. In addition, the outcome in assay [7], in assay [8], in assay [9] and in assay [10] was inactive.
For `CC(C)(O)c1coc(S(=O)(=O)NC(=O)Nc2c3c(cc4c2CCC4)CCC3)c1`, the result in assay [1], in assay [2], in [3], in assay [4], in assay [5] and in assay [6] was inactive. For the same compound, the result in assay [7], in assay [8], in assay [9] and in [10] was inactive.
Regarding `CCCCC(CC)COC(=O)CCCCCCCCC(=O)OCC(CC)CCCC` (stereo unspecified), the AC50 in [1] is 25.2 µM (active). Besides, the outcome in [2], in assay [3], in assay [4], in assay [5], in assay [6] and in assay [7] was inactive. In addition, the result in [8] and in assay [10] was inactive.
Regarding `Cc1c(-c2cccnc2)c2ccccc2n1CCCCC(=O)O`, the outcome in assay [2], in assay [3], in [4], in assay [5], in [6] and in [7] was inactive. For the same compound, the compound was called inactive in [8], in assay [9] and in assay [10].
With `CC(C)=CCCC(C)=CC=O`, the result in assay [2], in assay [3], in assay [7], in [9] and in assay [10] was inactive. Moreover, the AC50 in assay [4] was 183 µM (active); in assay [5], 78.9 µM (active); in assay [6], 137 µM (active); in assay [8], 139 µM (active).
Turning to `CCOc1cccc(-n2cc(C(=O)N3CCN(c4cc(C(=O)O)c5ccccc5c4)CC3)nc2-c2ccc(C)cc2)c1`, the compound was classed as inactive in [1], in assay [2], in assay [3], in assay [5], in [7] and in [10]. Besides, the AC50 in [4] is 25.1 µM (active); in assay [6] it was 18.4 µM (active); in [8] it was 54.7 µM (active); in [9], 26 µM (active).
Consider `CC(C)=CCC/C(C)=C\CO`, for which the compound was classed as inactive in assay [1], in assay [2], in assay [3], in assay [4], in assay [5] and in assay [6]. For the same compound, the call in [7], in [8] and in [10] was inactive.
`CCc1cc(SCc2sc(-c3ccc(C(F)(F)F)cc3)nc2CN2CCN(c3ccc(OC)cc3)CC2)ccc1OCC(=O)O`: the result in [1], in assay [2], in assay [3], in assay [6], in assay [7] and in assay [9] was inactive. Further, the AC50 in assay [4] was 3.68 µM (active); in [5], 17.4 µM (active); in assay [8] it was 18.2 µM (active); in [10] it was 1.9 µM (active).
For the compound `CN(C)c1ccc(N=NS(=O)(=O)O)cc1`, the outcome in [2], in [3], in assay [4], in assay [7], in [8] and in assay [9] was inactive. Further, the outcome in assay [10] was inactive. Moreover, the AC50 is 7.46 µM (active) in [5] and 43.8 µM (active) in assay [6].
Turning to `CC(C)CCCCCCCOC(=O)CCCCC(=O)OCCCCCCCC(C)C`, the outcome in assay [1], in assay [2], in assay [3], in assay [4], in assay [6] and in assay [7] was inactive. Further, the compound was called inactive in [8] and in assay [10]. Moreover, the AC50 in assay [5] is 64.9 µM (active); in assay [9], 18 µM (active).
As for `CCOCCO`, the result in assay [2], in [3], in assay [4], in assay [5], in [6] and in assay [7] was inactive. Also, the call in [8], in [9] and in assay [10] was inactive.
For the compound `Clc1nc(Cl)c(Cl)c(Cl)c1Cl`, the result in assay [2], in assay [3], in assay [4], in assay [5], in [6] and in [7] was inactive. Further, the call in assay [8], in [9] and in assay [10] was inactive.
Take `Oc1ccc2c(c1)-c1ccccc1C2`: the AC50 was 74 µM (active) in assay [2]; 4.28 µM (active) in assay [3]; 1.79 µM (active) in assay [4]; 2.53 µM (active) in [5]; 84.4 µM (active) in assay [8]; 27.5 µM (active) in assay [9]. In addition, the call in [6], in [7] and in assay [10] was inactive.
With `CC[C@H]1OC(=O)[C@H](C)[C@@H](O[C@H]2C[C@@](C)(OC)[C@@H](O)[C@H](C)O2)[C@H](C)[C@@H](O[C@@H]2O[C@H](C)C[C@H](N(C)C)[C@H]2O)[C@](C)(O)C[C@@H](C)C(=O)[C@H](C)[C@@H](O)[C@]1(C)O`, the outcome in [2], in assay [3], in assay [4], in [5], in [6] and in assay [7] was inactive. Moreover, the compound was classed as inactive in [8], in assay [9] and in assay [10].
As for `O=c1[nH]c2ccc(S(=O)CCN3CCC(Cc4ccc(F)cc4)CC3)cc2o1` (stereo unspecified), the result in [2], in [3], in assay [5], in [6], in [7] and in assay [9] was inactive. Moreover, the call in assay [10] was inactive. In addition, the figures for the AC50 in assay [4] and in [8] were 173 µM (active) and 100 µM (active), respectively.
Regarding `CCOC(=O)c1ccc(C2CCC(NC[C@H](O)COc3ccc(O)c(NS(C)(=O)=O)c3)CC2)cc1` (stereo partly specified), the AC50 was 51.1 µM (active) in assay [2], 60 µM (active) in [4], 51.5 µM (active) in [6] and 51.4 µM (active) in [9]. The compound was called inactive in assay [3], in [5], in assay [7], in assay [8] and in assay [10].
